Screening results (PubChem BioAssay)
BJeLR viability – MLPCN primary cell-based screen for lethality selective to Ras in HRASV12 cells; BJeLR (HRASV12) viability, CellTiter-Glo ATP luminescence, 48 h; inhibition, % (test concentration not listed); 300,000 tested, 0.17% active; AID 1554, 2009; in the data active means inhibition above about 50%
Mtb FBA inh – Mtb FBA enzyme inhibitors, primary screen, biochemical, fluorescence, strain H37Rv | inhibition, % at 1 µM | purified M. tuberculosis FBA, fluorescence read-out | 360,000 tested, 2.3% active | Fructose-bisphosphate aldolase (Mycobacterium tuberculosis (strain ATCC 25618 / H37Rv)), … | AID 588726, 2011; in the data active means inhibition above about 27%
RecA splice inh – Mtb RecA intein splicing inhibitors, primary screen, biochemical, fluorescence, HTS; Protein RecA (Mycobacterium tuberculosis (strain ATCC 25618 / H37Rv)), P9WHJ3; cell-free RecA intein splicing; inhibition, % (test concentration not listed); 290,000 tested, 0.75% active; AID 2221, 2009; in the data active means inhibition above about 30%
Target sequence (P9WHJ3 whole entry, looked up, canonical isoform): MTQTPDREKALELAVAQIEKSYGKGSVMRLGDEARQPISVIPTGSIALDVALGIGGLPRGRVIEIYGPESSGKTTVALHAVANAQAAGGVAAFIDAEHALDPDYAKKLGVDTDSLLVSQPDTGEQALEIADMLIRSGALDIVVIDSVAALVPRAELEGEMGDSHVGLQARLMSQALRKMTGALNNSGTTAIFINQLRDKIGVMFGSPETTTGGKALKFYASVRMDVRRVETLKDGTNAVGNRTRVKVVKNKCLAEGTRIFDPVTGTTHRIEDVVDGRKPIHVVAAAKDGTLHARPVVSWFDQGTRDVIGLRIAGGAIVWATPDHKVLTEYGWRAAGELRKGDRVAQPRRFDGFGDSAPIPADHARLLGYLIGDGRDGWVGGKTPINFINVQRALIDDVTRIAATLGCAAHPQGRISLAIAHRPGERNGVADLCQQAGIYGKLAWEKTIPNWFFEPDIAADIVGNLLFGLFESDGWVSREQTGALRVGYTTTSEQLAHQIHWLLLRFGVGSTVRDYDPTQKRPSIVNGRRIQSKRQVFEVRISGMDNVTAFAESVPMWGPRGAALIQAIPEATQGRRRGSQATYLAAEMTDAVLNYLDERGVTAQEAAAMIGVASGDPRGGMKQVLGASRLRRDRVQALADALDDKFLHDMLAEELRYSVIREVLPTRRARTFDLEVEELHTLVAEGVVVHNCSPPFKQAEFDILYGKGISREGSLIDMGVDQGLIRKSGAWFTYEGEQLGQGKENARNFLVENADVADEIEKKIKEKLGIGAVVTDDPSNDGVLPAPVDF
PrPC surface inh – inhibitors of human cell surface prion protein PrPC, primary screen, cell-based, TR-FRET; 370,000 tested, 0.43% active; TR-FRET read-out; inhibition, % at 13.8 µM; Major prion protein (Homo sapiens), P04156; AID 720596, 2013; in the data active means inhibition above about 24%
GDH-TPI inh – GDH-TPI coupling enzyme inhibitors, primary screen, artefact control for M. tuberculosis FBA inhibitor project, biochemical, absorbance, full deck; GDH-TPI coupled enzyme counterscreen, NADH absorbance; inhibition, % at 4.8 µM; 360,000 tested, 1.2% active; AID 588335, 2011; in the data active means inhibition above about 30%
Of the large screens only hits and unclear results are named; the others gave an inactive call; ! = not confirmed by another sample. Most compounds without a hit are left out; they make up all but 4.2% or so of the library.

Cc1cccc(NC(=O)c2cc(-c3ccc(C)s3)nc3ccccc23)n1	none
COc1ccc(-c2cc3ccc(O)cc3oc2=O)cc1OC	Mtb FBA inh 118.8
CCOC(=O)c1cccc(NC(=O)CN(C)S(=O)(=O)c2ccc(C)c(C)c2)c1	none (no result: BJeLR viability, Mtb FBA inh, RecA splice inh, GDH-TPI inh)
O=C1C=CC2(O[C@H](c3ccccc3)[C@@H](c3ccccc3)O2)[C@H](Sc2ccccc2O)C1	PrPC surface inh 89 (no result: BJeLR viability, RecA splice inh)
COC(=O)[C@]12C[C@H](CC(=O)NCc3cccc(C(F)(F)F)c3)C(=O)N(Cc3ccc(Cl)cc3Cl)C1=C[C@H](C1CCCC1)O[C@@H]2C	none (no result: BJeLR viability, Mtb FBA inh, RecA splice inh, GDH-TPI inh)
COc1cc2nc(N(C)C)nc(N)c2cc1OC	Mtb FBA inh 80
Cc1ccc(NC(=O)C2CCCN(c3nnc(-n4cccc4)s3)C2)c(C)c1 (centres undefined)	none (no result: BJeLR viability, Mtb FBA inh, RecA splice inh, GDH-TPI inh)
CCc1[nH]nc2c1C(c1cccnc1)C(C#N)=C(N)O2 (centres undefined)	RecA splice inh 45
CCOC(=O)c1cnc2nc(C)[nH]n2c1=O	none
CCCCCC(=O)NC1CCCCN(Cc2ccc(Cl)cc2)C1=O (centres undefined)	none (no result: BJeLR viability, Mtb FBA inh, RecA splice inh, GDH-TPI inh)
Cc1ccc2nc(-c3cccnc3)oc2c1	Mtb FBA inh 41
Cc1cc(C)cc(OC(C)CCN2CCC(C(O)(c3ccccc3)c3ccccc3)CC2)c1 (centres undefined)	none (no result: BJeLR viability, Mtb FBA inh, RecA splice inh, GDH-TPI inh)
CC(C)(C)c1ccc(C(=O)Nc2cc(Cl)c(Cl)cc2C(=O)O)cc1	none (no result: BJeLR viability, Mtb FBA inh, RecA splice inh, GDH-TPI inh)
Cc1ccc(Nc2nc(NCC3CCCO3)nc(N)c2[N+](=O)[O-])cc1 (centres undefined)	none
COC(=O)C1=C(C)N(C)C(=NCc2ccccc2)NC1CCc1ccccc1 (centres undefined)	none (no result: BJeLR viability, Mtb FBA inh, RecA splice inh, GDH-TPI inh)
CCn1c(COc2ccccc2C)nnc1SCC(=O)NCc1ccccc1	none
COC(=O)c1sc(NC(=O)c2ccc([N+](=O)[O-])o2)c(C#N)c1C	GDH-TPI inh 32
COc1ccc(-c2c(C#Cc3ccsc3)c3cc(-c4ccc5c(c4)OCO5)ccc3n2C)cc1	none (no result: BJeLR viability, RecA splice inh)
O=C(O)c1ccc(C=NN2CCCCCC2)cc1	GDH-TPI inh 35.9 (no result: BJeLR viability, RecA splice inh)
CN(C)CCNC(=O)c1cccc2ccc(-c3ccc(-c4ccccc4)cc3)nc12	Mtb FBA inh 57.6 (no result: BJeLR viability, RecA splice inh)
CCOC(=O)C(C)Sc1nnc2c3ccccc3n(C)c2n1 (centres undefined)	GDH-TPI inh 32
N#Cc1nc(Cc2ccccc2)oc1NCc1ccccc1Cl	none
Cc1cc(C)c(C#N)c(SCc2[nH]nc3c2C(c2ccc(F)cc2)C(C#N)=C(N)O3)n1 (centres undefined)	RecA splice inh 32
CCOC(=O)c1c(C)oc2c1c(C=NCCO)c(O)c1ccccc12	RecA splice inh 45.7
Cc1c(C(=O)N/N=C/c2cccnc2)sc(N)c1C#N	GDH-TPI inh 31
Cc1ccc(NC(=O)Cc2n[nH]c(=S)n2C)cc1	none
Cc1ccc(S(=O)(=O)NC(CC(C)C)C(=O)Oc2ccc3c4c(c(=O)oc3c2)CCC4)cc1 (centres undefined)	Mtb FBA inh active
COc1cc2oc(=O)ccc2cc1-c1c(OC)ccc2ccc(=O)oc12	GDH-TPI inh 35 (no result: BJeLR viability, RecA splice inh)
COc1ccc(/C=N/NS(=O)(=O)c2ccc(C)cc2)cc1OC(=O)c1ccccc1	Mtb FBA inh 128
O=C1NC(=O)C(=Cc2ccccc2[N+](=O)[O-])C(=O)N1	none (no result: BJeLR viability, RecA splice inh)
CCC1(O)C(=O)OCc2c1cc1n(c2=O)Cc2cc3c(N)cccc3nc2-1 (centres undefined)	none (no result: BJeLR viability, RecA splice inh)
CC(=O)Nc1cc2c(c([N+](=O)[O-])c1C)C(C)(C)CC2(C)C	none (no result: BJeLR viability, RecA splice inh)
O=C(N/N=C\c1ccc(Sc2ccccn2)o1)c1cccc(F)c1	GDH-TPI inh 31.4
CCC1(C)Cc2ccccc2-c2nc(NCCCO)[nH]c(=O)c21 (centres undefined)	Mtb FBA inh 140.3
O=C1C=C(c2cccs2)C[C@H](c2ccccc2)[C@H]1n1nnc([N+](=O)[O-])n1	BJeLR viability 83
O=C(N/N=C/c1cnc2ccccc2n1)c1cccc(F)c1	GDH-TPI inh 36.7
O=C(NC1CCCCN(Cc2cccc(F)c2)C1=O)c1ccc(-c2ccccc2)cc1 (centres undefined)	none (no result: BJeLR viability, Mtb FBA inh, RecA splice inh, GDH-TPI inh)
CN(C)c1ccc(C(=O)OCC(=O)c2ccc[nH]2)cc1	GDH-TPI inh 30.8 (no result: BJeLR viability, RecA splice inh)
O=[N+]([O-])c1ccc(SCCc2ccncc2)cc1	GDH-TPI inh 42!
CN1[C@H](Cc2ccccc2)COc2cccc(F)c2S1(=O)=O	none (no result: BJeLR viability, Mtb FBA inh, RecA splice inh, GDH-TPI inh)
